The list is not random: actives were taken first. Their share in the collection is about 12%.
HP1b binding inh: HTS for Inhibitors of HP1-beta Chromodomain Interactions with Methylated Histone Tails; Chromobox protein homolog 1 (Homo sapiens), P83916; AlphaScreen HP1-beta / biotin-H3K9me3 peptide binding; Potency, µM (series often up to 114 µM), inactives show at the top dose activity change, negative = inhibition, usual class: inhibitors; hit rate 0.56% among 390,000; AID 540317, 2011; further: potency means the concentration at half of the fitted maximal effect; nearly all actives have a fitted effect of over 70% in size
Target sequence (P83916 whole entry, looked up): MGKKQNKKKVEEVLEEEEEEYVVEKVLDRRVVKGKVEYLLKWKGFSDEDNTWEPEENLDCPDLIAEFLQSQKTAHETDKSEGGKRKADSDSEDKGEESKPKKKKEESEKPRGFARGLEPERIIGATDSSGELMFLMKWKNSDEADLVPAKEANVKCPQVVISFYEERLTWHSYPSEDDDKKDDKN
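HP1-beta protein (50 nM final) preincubated 30 min at room temperature with biotinylated H3(1-18)K9me3 peptide (50 nM) in PBS pH 7.4, 0.01% Tween-20, then compound added for 30 min. AlphaScreen streptavidin donor/nickel chelate acceptor beads (10 ug/mL final), 30 min dark, luminescence read.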
G9a inh: qHTS Assay for Inhibitors of Histone Lysine Methyltransferase G9a; G9a H3K9 monomethylation, AlphaScreen, 2 h; Potency, µM (series often up to 102 µM), for inactives: top-dose activity, negative = inhibition, most hits filed as inhibitors; hit rate 8.8% among 350,000; AID 504332, 2011; further: potency means the concentration at half of the fitted maximal effect; on the % scale 0 is the no-effect control and ±100 the full control effect; nearly all actives have a fitted effect of over 75% in size
Target sequence (Q96KQ7 913-1193 limits assumed): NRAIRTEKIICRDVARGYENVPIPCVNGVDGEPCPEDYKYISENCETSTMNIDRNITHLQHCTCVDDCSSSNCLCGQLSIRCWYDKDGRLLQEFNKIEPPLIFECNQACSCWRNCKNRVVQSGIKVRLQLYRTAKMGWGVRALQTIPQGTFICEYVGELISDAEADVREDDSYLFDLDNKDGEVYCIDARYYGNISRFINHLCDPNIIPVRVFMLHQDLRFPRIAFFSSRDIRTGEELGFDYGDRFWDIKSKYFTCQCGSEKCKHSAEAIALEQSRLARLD
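Signal arises when biotinylated H3K9 peptide, once monomethylated, bridges streptavidin donor and antibody-captured acceptor beads. Enzyme at 20 nM was preincubated 15 min with test compounds; peptide 500 nM and SAM 20 uM then reacted for 2 h.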
PI5P4Ka inh: qHTS for Inhibitors of phosphatidylinositol 5-phosphate 4-kinase (PI5P4K) | PI5P4Kalpha enzyme, ADP-Glo luminescence, 60 min; active compounds read low | hit rate 1.2% among 330,000 | Phosphatidylinositol 5-phosphate 4-kinase type-2 alpha (Homo sapiens), P48426 | AID 652105, 2013 | max response, %; active means max response of -50% or lower; inconclusive means between -30% and -50%; inactive means -30% or higher; further: value at the top dose of about 77 µM; on the % scale 0 is the no-effect control and ±100 the full control effect
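Human PI5P4Kalpha with substrate in 0.038 M HEPES pH 7.4, 0.28 mM EGTA, 0.1% CHAPS, 5% DMSO; reaction started with 5 microM ATP (final), 60 min at room temperature. ADP formed read by ADP-Glo luminescence.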
PLK1 PBD inh: qHTS for Inhibitors of PLK1-PDB (polo-like kinase 1 - polo-box domain): Primary Screen; Serine/threonine-protein kinase PLK1 (Homo sapiens), P53350; Plk1 PBD binding of FITC phosphopeptide, fluorescence polarization; Potency, µM, for the others: max response, negative = inhibition, hits mostly inhibitors; hit rate 2.8% among 360,000; AID 720504, 2013; further: potency means the concentration at half of the fitted maximal effect; series mostly up to about 57 µM; on the % scale 0 is the no-effect control and ±100 the full control effect; nearly all actives have a fitted effect of over 65% in size
JMJD2A Tudor: qHTS Assay for Inhibitors of JMJD2A-Tudor Domain; AlphaScreen JMJD2A-Tudor / H3K4me3 peptide binding; Potency, µM (doses to about 114 µM), without a hit: at the top dose activity change, negative = inhibition, hits mostly inhibitors; hit rate 4.4% among 390,000; AID 504339, 2011; further: potency means the concentration at half of the fitted maximal effect; on the % scale 0 is the no-effect control and ±100 the full control effect; nearly all actives have a fitted effect of over 50% in size
BAZ2B inh: qHTS Assay for Inhibitors of BAZ2B; Bromodomain adjacent to zinc finger domain protein 2B (Homo sapiens), Q9UIF8; AlphaScreen BAZ2B-H3K14Ac peptide displacement; Potency, µM (series often up to 114 µM), inactives show at the top dose activity change, negative = inhibition, hits mostly inhibitors; hit rate 4.4% among 360,000; AID 504333, 2011; further: potency means the concentration at half of the fitted maximal effect; on the % scale 0 is the no-effect control and ±100 the full control effect; nearly all actives have a fitted effect of over 60% in size
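Multi-concentration screen (max 110 uM) measuring displacement of acetylated histone H3 peptide from BAZ2B by AlphaScreen, using 50 nM protein, 50 nM peptide and 10 ug/mL streptavidin donor plus Ni-chelate acceptor beads.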
Starred values were filed as active, the others as inactive; [ ] = dose if it differs, or a comment. Unless noted, the call rests on the fitted dose curve; in most records, active means well fitted curve in the direction sought with a large enough effect; inconclusive means small, poorly fitted or top-dose-only effect, or another doubt; inactive means no such curve, though single readings can be large; an effect the other way counts as inactive or inconclusive.

Results for COc1ccc(OC)c(NC(=O)CCN2CCN(Cc3ccccc3)CC2)c1 ?
HP1b binding inh: 14%; G9a inh: 50µM*; PLK1 PBD inh: -3%; JMJD2A Tudor: -31%; BAZ2B inh: -9%

Results for CN(C)S(=O)(=O)c1ccc2c(c1)C(=O)c1cc(S(=O)(=O)N(C)C)ccc1CC2 ?
HP1b binding inh: 28%; G9a inh: 14%[0.501 µM]; JMJD2A Tudor: -23%; BAZ2B inh: 8%

How did Cc1ccc2c(c1)c(C)c(C)n2CC(O)Cn1nnc2ccccc21 (stereo unspecified) do in these assays?
HP1b binding inh: inconclusive; G9a inh: inconclusive; PI5P4Ka inh: 4; PLK1 PBD inh: -6%; JMJD2A Tudor: inconclusive; BAZ2B inh: inconclusive

How did CCOc1ccc(-n2c(Cc3cc(=O)[nH]c(=O)[nH]3)nnc2SCC(N)=O)cc1 do in these assays?
HP1b binding inh: 27%; G9a inh: 45µM*; PLK1 PBD inh: -9%; JMJD2A Tudor: 0%; BAZ2B inh: inconclusive

How did Cc1ccc(-c2ccc(S(=O)(=O)N3CCCC3)cc2)cc1 do in these assays?
HP1b binding inh: 35%; G9a inh: inconclusive; PI5P4Ka inh: -1; PLK1 PBD inh: 6%; JMJD2A Tudor: -4%; BAZ2B inh: -3%

Results for CC(C)(O)/C=C1/Oc2ccccc2C1N1CCCCC1 (stereo unspecified) ?
HP1b binding inh: 38%; G9a inh: 50µM*; PI5P4Ka inh: 0; PLK1 PBD inh: -2%; JMJD2A Tudor: -1%; BAZ2B inh: -6%

Results for CC(=O)c1ccc(N2CCN(C(=O)CCCn3c(=O)[nH]c4ccsc4c3=O)CC2)cc1 ?
HP1b binding inh: -4%; G9a inh: 10%; PI5P4Ka inh: -2; PLK1 PBD inh: -7%; JMJD2A Tudor: -11%; BAZ2B inh: -11%

What do the screens show for `CO/N=C(\C(=O)N[C@@H]1C(=O)N2C(C(=O)O)=C(COC(N)=O)CS[C@H]12)c1ccco1`?
HP1b binding inh: 15%; G9a inh: inconclusive; PI5P4Ka inh: -2; PLK1 PBD inh: -24%; JMJD2A Tudor: 25µM*; BAZ2B inh: -6%

What do the screens show for `Cc1nccn1CCCNC(=O)CC1C(=O)NCCN1Cc1ccccc1C(F)(F)F` (stereo unspecified)?
HP1b binding inh: 47%; G9a inh: inconclusive; PI5P4Ka inh: 2; PLK1 PBD inh: -6%; JMJD2A Tudor: -20%; BAZ2B inh: -8%

What do the screens show for `COC(=O)[C@]12CCCCC=C1N(CCC1=CCCCC1)C(=O)[C@H](CC(=O)NCc1ccc(C)o1)C2`?
PI5P4Ka inh: inconclusive; PLK1 PBD inh: -9%

How did CCc1cccc(C)c1Nc1c(-c2ccc(SC)cc2)nc2sccn12 do in these assays?
HP1b binding inh: inconclusive; G9a inh: 14µM*; JMJD2A Tudor: inconclusive; BAZ2B inh: 22µM*

How did Cc1cc(C)c(NC(=O)CCn2c(=O)c3cccn3c3cccnc32)c(C)c1 do in these assays?
HP1b binding inh: 56%; G9a inh: 2%[59 µM]; JMJD2A Tudor: 6%; BAZ2B inh: -1%

What do the screens show for `COC(=O)c1ccc(Cn2c(SCc3cccc(C)c3)nc3ccncc32)cc1`?
HP1b binding inh: 76%; G9a inh: inconclusive; JMJD2A Tudor: -19%; BAZ2B inh: 17%

Results for COc1cc(-c2nn3c(Cc4ccccc4)nnc3s2)cc(OC)c1OC ?
HP1b binding inh: -11%; G9a inh: inconclusive; PLK1 PBD inh: 27µM*; JMJD2A Tudor: -13%; BAZ2B inh: 8%

How did CC(C)(C)C1CCC(=NNc2nc3ccccc3[nH]2)CC1 (stereo unspecified) do in these assays?
HP1b binding inh: 27%; G9a inh: 40µM*; PI5P4Ka inh: -14; PLK1 PBD inh: -5%; JMJD2A Tudor: -28%; BAZ2B inh: inconclusive
